According to PubChem BioAssay AID1851 (National Center for Advancing Translational Sciences (NCATS), 2009):
In all, about 16,000 compounds went through this assay and about 5,700 (36%) were called active. Not shown: some 24% with an inconclusive outcome. Calls follow the shape of the dose curve; as a rule, active = well fitted curve in the direction sought with a large enough effect; inconclusive = small, poorly fitted or top-dose-only effect, or effect the other way; inactive = no such curve, though single readings can be large or run the other way. This is one part of the list.

What follows are molecules tested against Cytochrome P450 1A2 (Homo sapiens) (UniProt P05177) (assay: Cytochrome panel assay with activity outcomes). Details: recombinant CYP, pro-luciferin dealkylation, luminescence, p450-cyp1a2; series mostly up to 57.1 µM.
Cytochrome P450 1A2 (Homo sapiens), sequence (P05177 whole entry, looked up): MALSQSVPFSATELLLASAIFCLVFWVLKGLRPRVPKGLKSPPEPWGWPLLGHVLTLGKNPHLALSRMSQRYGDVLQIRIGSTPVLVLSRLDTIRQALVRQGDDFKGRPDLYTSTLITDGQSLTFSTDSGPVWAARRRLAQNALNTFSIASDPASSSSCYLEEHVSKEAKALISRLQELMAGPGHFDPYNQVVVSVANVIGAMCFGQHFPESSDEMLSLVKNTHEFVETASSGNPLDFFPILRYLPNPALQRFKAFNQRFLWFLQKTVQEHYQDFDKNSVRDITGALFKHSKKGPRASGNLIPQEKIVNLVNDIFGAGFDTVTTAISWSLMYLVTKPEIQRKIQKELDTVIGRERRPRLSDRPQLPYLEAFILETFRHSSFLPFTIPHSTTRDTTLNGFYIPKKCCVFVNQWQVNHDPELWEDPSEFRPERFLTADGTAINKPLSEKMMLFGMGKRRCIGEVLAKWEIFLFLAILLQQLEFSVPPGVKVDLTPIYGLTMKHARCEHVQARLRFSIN
% is scaled to controls: 0 for no effect and ±100 for the full control effect.

Compound | AC50 | activity, negative = inhibition
C/C(=C(/CCO)SSC[C@@H]1CCCO1)N(C=O)Cc1cnc(C)nc1N | – | -10.8% [at 25.6 µM] (inactive)
CC(=O)OC[C@H]1O[C@@H](O/N=C(\C)CCN2CCCCc3nc(C)c(C)cc32)[C@H](OC(C)=O)[C@@H](OC(C)=O)[C@H]1OC(C)=O | – | -3.61% [at 11.4 µM] (inactive)
Cc1ccccc1-c1cncnc1N(C)Cc1ccco1 | 15800 nM (active) | –
CCOc1cc(CNCCO)c(Cl)cc1OCC(=O)NCCc1ccccc1 | 6310 nM (active) | –
Cc1ccc(OCC(=O)NNC(=O)CCc2ccccc2)cc1 | inactive | –
Nc1ncnc2c([C@@H]3O[C@@H](CO)[C@H](O)[C@@H]3O)nsc12 | – | -16.8% [at 2.29 µM] (inactive)
O=C(NC1CCCCC1)C(c1ccccc1)N1CCOCC1 (centres undefined) | inactive | –
COc1ccc(OC)c(NC(=O)Cn2cccc2)c1 | 6310 nM (active) | –
COc1cc(/C=N/NC(=O)c2cccnc2)ccc1OC(=O)c1ccc2c(c1)OCO2 | inactive | –
CCCCN(C(=O)Nc1ccc(OCC)cc1)C1CCN(C(C)=O)CC1 | inactive | –
c1ccc(CSc2nnc(-c3sccc3-n3cccc3)o2)cc1 | 2820 nM (active) | –
CCCS(=O)(=O)N1CCCC(C(=O)N2CCN(C(=O)OCC)CC2)C1 (centres undefined) | 10000 nM (active) | –
CNC(=O)c1sc(SC)cc1-c1ccc(Cl)cc1 | 355 nM (active) | –
COc1cccc(C=NC=Nc2cccc(OC)c2)c1 | 1000 nM (active) | –
CCCn1cnc2c1c(=O)n(CCCCC(C)=O)c(=O)n2C | 12600 nM (active) | –
CN1CCN(c2ncc3nc(-c4cn(C)c5ccccc45)c(=O)n(CCC#N)c3n2)CC1 | 15800 nM (active) | –
COc1ccc(CNn2c(C)nc3ccccc3c2=O)cc1 | 12600 nM (active) | –
CC(=O)c1cccc(NC(=O)c2csc(-n3nc(C)cc3C(F)(F)F)n2)c1 | 3160 nM (active) | –
COc1cccc(N2CCN(C(=O)Nc3ccc4c(c3)NC(=O)CO4)CC2)c1 | inactive | –
O=c1[nH]ncn2cccc12 | inactive | –
O=C1C2CCCN2c2ccc(S(=O)(=O)N3CCOCC3)cc2N1Cc1cccc(C(F)(F)F)c1 (centres undefined) | inactive | –
O=C(N[C@@]1(C(=O)O)C[C@@H]1c1ccccc1)c1ccccc1 | – | 2.45% [at 11.4 µM] (inactive)
Cc1noc(C)c1C(=O)N1CCC2(CCCN(C(=O)Nc3ccccc3)C2)CC1 | 12600 nM (active) | –
COCCCNC(=O)C1CC(=O)N(Cc2ccc(OC)cc2)C1 (centres undefined) | inactive | –

Compound | AC50 | activity, negative = inhibition
CC(C)(C)COS(=O)OCC(C)(C)C | – | -15.5% [at 11.4 µM] (inactive)
C[C@@H]1/C=C\CC(=O)OC[C@H](C)C(=O)N[C@@H](Cc2ccccc2)C(=O)OC1 | – | -0.511% [at 11.4 µM] (inactive)
CC(=O)N[C@@H]1CONC1=O | – | -16.9% [at 11.4 µM] (inactive)
COc1ccc(NC(=O)CC#N)cc1OC | 15800 nM (active) | –
COCCn1c(=O)c(-c2ccc(F)c(F)c2)nc2cncnc21 | 251 nM (active) | –
Cc1ccc(-c2n[nH]c(=S)n2/N=C/c2cccn2C)cc1 | 3550 nM (active) | –
COc1ccc(-n2c(=O)c(CCc3ccccc3)nc3cnc(N4CCN(C)CC4)nc32)cc1 | inactive | –
COc1ccccc1CCn1c(=O)c(-c2cccs2)nc2cncnc21 | 2000 nM (active) | –
COC(=O)[C@H](Cc1ccccc1)NC(=O)N1CCN(Cc2ccccc2)CC1 | inactive | –
CCNc1ncc2ncc(=O)n(Cc3ccc(F)cc3)c2n1 | 1000 nM (active) | –
CO/N=C\C[C@@H]1C=C[C@H](OC(C)=O)[C@H](COC(C)=O)O1 | – | -9.17% [at 11.4 µM] (inactive)
Nc1ccc(O)c(C(=O)O)c1 | – | -7.04% [at 25.6 µM] (inactive)
O=C(N/N=C/c1ccc(O)cc1)c1csc2ccccc12 | 11200 nM (active) | –
Cc1noc(C)c1C(=O)N1CCC2(CC1)CN(C(=O)Nc1cccc(F)c1)C2 | inactive | –
Cn1c(=O)c(-c2ccccc2)nc2cncnc21 | 631 nM (active) | –
C/C(=N\NC(=S)Nc1ccc(F)cc1)C1CC1 | 1780 nM (active) | –
CN(Cc1ccco1)c1ncncc1-c1ccccc1Cl | 25100 nM (active) | –
CCOC(=O)C[C@@H](C(=O)OCC)[C@@H]1CCCCC1=O | – | -6.2% [at 11.4 µM] (inactive)
CC(C)NC(=O)N1CCCC2(CCN(C(=O)c3cccn3C)CC2)C1 | inactive | –
COC(=O)c1[nH]c2ccc(Br)cc2c1NC(=O)CN1CCCc2ccccc21 | 5010 nM (active) | –
Cc1c(Cl)c(S(N)(=O)=O)cc2c1=NC=NS=2(=O)O | – | -9.57% [at 2.29 µM] (inactive)
COc1cccc(/C=N/NC(=O)CO/N=C(\C)c2cccs2)c1OC | 1410 nM (active) | –
O=C(CSCc1ccccc1)Nc1ccc(S(=O)(=O)N2CCOCC2)cc1 | inactive | –
CCn1ccnc1C[C@@H]1COc2ccccc2O1 | 15800 nM (active) | –

Compound | AC50 | activity, negative = inhibition
Cc1ccc(NC(=O)Nc2ncccc2C)cc1 | 3550 nM (active) | –
Oc1c(Cl)cc(C(c2cc(Cl)c(O)c(Cl)c2)C(c2cc(Cl)c(O)c(Cl)c2)c2cc(Cl)c(O)c(Cl)c2)cc1Cl | 794 nM (active) | –
Cc1[nH]nc(N2CCCCCC2)c1[N+](=O)[O-] | 2000 nM (active) | –
CCOC(=O)c1ccc(N)cc1 | 2000 nM (active) | –
N#Cc1ccc(-c2ccccc2)nc1SCC(=O)c1cccc(Cl)c1 | 2000 nM (active) | –
CS(=O)(=O)Nc1cccc(-c2nc(Nc3ccccc3)c3ccccc3n2)c1 | 794 nM (active) | –
N=C(N)SCc1cccc2c(=O)cc(-c3ccccc3)oc12 | 126 nM (active) | –
CC1CN(C2CCN(C(=O)c3cccc(Cl)c3)CC2)CC(C)O1 (centres undefined) | inactive | –
O=C(CCCc1ccccc1)N1CCN(c2ccc([N+](=O)[O-])cc2)CC1 | inactive | –
CCN1CCc2c(sc(NC(=O)c3ccc(S(=O)(=O)N4CCOCC4)cc3)c2C(=O)OC)C1 | inactive | –
O=C(N1CCOCC1)N1CCN(c2ccccc2)CC1 | inactive | –
CC[C@@H]1CN2CCc3cc(OC)c(OC)cc3[C@H]2C[C@@H]1C[C@H]1NCCc2cc(OC)c(OC)cc21 | inactive | –
O=C(c1csnn1)N1CCC2(CC1)CCN(C(c1ccccc1)c1ccccc1)CC2 | inactive | –
COc1ccccc1CCn1c(=O)c(-c2ccc(Cl)cc2)nc2cncnc21 | 631 nM (active) | –
Cc1ccc2nc(/C(C#N)=C\c3ccc(OC(=O)c4cccs4)cc3)[nH]c2c1 | 2510 nM (active) | –
Cc1noc(C)c1-c1nc(NCc2cccs2)c2ccccc2n1 | 200 nM (active) | –
Cc1cccc(CNc2nc(-c3ccc4c(c3)OCO4)nc3ccccc23)c1 | 631 nM (active) | –
CC(C)NC(=O)N1CCC2(CC1)CCN(C(=O)c1cc(C(F)(F)F)cc(C(F)(F)F)c1)CC2 | inactive | –
N#C/C(=C\Nc1ccccn1)C(=O)C1CC1 | 1260 nM (active) | –
COC(=O)C(NNc1ccccc1)(NC(=O)c1ccccc1F)C(F)(F)F (centres undefined) | inactive | –
CC/C=C\CC[C@H](OC(=O)c1ccc(Br)cc1)C1=CCCCC1=O | – | 1.86% [at 11.4 µM] (inactive)
COC(=O)COc1ccc2c(-c3cccc([N+](=O)[O-])c3)cc(=O)oc2c1 | 2000 nM (active) | –
O=C(NCc1ccccc1)c1ccc(S(=O)(=O)N2CCCc3ccccc32)cc1 | inactive | –
Cc1nnc(SCC2=C(C(=O)O)N3C(=O)[C@@H](NC(=O)Cn4cnnn4)[C@@H]3SC2)s1 | inactive | –

Compound | AC50 | activity, negative = inhibition
C[C@@H]1O[C@H](O[C@@H]2[C@@H](Oc3cc(O)c4c(c3)O[C@H](c3ccc(O)cc3)CC4=O)O[C@@H](CO)[C@@H](O)[C@H]2O)[C@@H](O)[C@H](O)[C@@H]1O | inactive | –
CN(C(=S)Nc1ccccc1F)C1(c2ccccc2Cl)CCCCC1=O (centres undefined) | inactive | –
c1csc(CNc2nc(-c3ccc4c(c3)OCO4)nc3ccccc23)c1 | 794 nM (active) | –
CCOc1[nH]n(-c2ccccc2)c(=O)c1C=Nc1ccc(Cl)cc1 | 2000 nM (active) | –
C[N+]1(C)CCC[C@@H](OC(=O)C(O)(c2ccccc2)c2ccccc2)C1 | inactive | –
O=C(Nc1cccc(F)c1)N1CC[C@@]2(CCCN(C(=O)c3cnccn3)C2)C1 | inactive | –
CCCCn1nnnc1SCC(=O)N1CCCC1 | inactive | –
Cc1cccc(C)c1-n1c(SCC(=O)NCc2ccco2)nc2ccccc2c1=O | inactive | –
COc1ccc(NC(=O)NCc2cccn2C)c(OC)c1 | 15800 nM (active) | –
N#CC(c1ccc(Cl)cc1)c1nc2ccccc2nc1C(F)(F)F (centres undefined) | 1580 nM (active) | –
O=C(Oc1ccc(C(=S)N2CCOCC2)cc1Br)c1cc(Cl)ccc1Cl | inactive | –
O=C(Oc1ccccc1)N1CCC2(CC1)CCN(c1ccccc1)CC2 | inactive | –
CN(C)CCNC(=S)Nc1cccc(Cl)c1 | inactive | –
COc1cc(/C=C(/NC(=O)c2ccccc2)C(=O)Nc2ccccc2)c([N+](=O)[O-])cc1OC | inactive | –
Cc1ccc(CCN2CC(C(=O)NCCN3CCCCCC3)CC2=O)cc1 (centres undefined) | inactive | –
Cc1cnc(CNc2nc(-c3ccccc3C)nc3ccccc23)cn1 | 3160 nM (active) | –
O=[N+]([O-])C(/C=C(\Cl)[N+](=O)[O-])=C1N(Cc2ccc(Cl)nc2)CCN1Cc1ccc(Cl)nc1 | inactive | –
CCC(=O)N1CCc2cc(S(=O)(=O)NC(C(=O)NCc3ccc(F)cc3)C(C)C)ccc21 (centres undefined) | inactive | –
Cn1c(=O)c2nc(-c3ccccc3)oc2c2ccccc21 | 398 nM (active) | –
CC1=CC(=C2C(=O)c3ccccc3C2=O)C=C(C)O1 | 200 nM (active) | –
c1ccc2c(N3CCOCC3)nc(-c3ccoc3)nc2c1 | 1260 nM (active) | –
CCN(CC)[C@@H](C)CN1c2ccccc2Sc2ccccc21 | 501 nM (active) | –
